# Laboratory results reported in PubChem BioAssay.
# Calls of active or inactive are those of the source.
# Assays:
# [1] = small molecules captured by biotinylated probe aFSTL3 – biochemical, small-molecule microarray, fluorescence 635/667, stem cell growth factor project, primary screen (AID 1064); conditions: higher = more signal;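 also: measures binding of the biotinylated anti-FSTL3 antibody to printed compounds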
# [2] = binders from COS7 lysate, DM2A8 probe, primary screen, torsin A project, cell lysate, small-molecule microarray, fluorescence 635/667 (AID 1065); conditions: higher = more signal, COS7 lysate expressing mutant human TOR1A
# [3] = small molecules captured by biotinylated probe aFGF2 – biochemical, small-molecule microarray, fluorescence 635/667, stem cell growth factor project, primary screen (AID 1067); conditions: higher = more signal;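 also: measures binding of biotinylated aFGF2 protein to printed compounds on slides; z-score merges feature fluorescence and signal-to-noise across triplicate slides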
# [4] = small molecules captured by biotinylated probe aFGF10 – biochemical, small-molecule microarray, fluorescence 635/667, stem cell growth factor project, primary screen (AID 1071); conditions: higher = more signal;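 also: score merges 667 nm spot intensity and signal to noise from triplicate slides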
# [5] = biological target: Neurogenic locus notch homolog protein 2 (Homo sapiens) (UniProt Q04721); assay: small molecules binding Notch2 protein – biochemical, small-molecule microarray, 635 nm fluorescence, stem cell growth factors, primary screen (AID 1073); conditions: higher = more signal
# [6] = biological target: Pro-neuregulin-1, membrane-bound isoform (Homo sapiens) (UniProt Q02297); assay: small molecules binding neuregulin-1 protein – biochemical, small-molecule microarray, fluorescence 635/667, psychiatric disease protein project, primary screen (AID 1075); conditions: NRG1 binding, 635 nm fluorescence, higher = more signal;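 also: score combines 667 nm spot fluorescence with signal to noise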
# [7] = test system: Neuregulin-1 EGF-like domain; assay: small molecules binding NRG1 EGF domain – biochemical, small-molecule microarray, 635 nm fluorescence, primary screen (AID 1081); conditions: higher = more signal;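 also: binding of the protein to compounds printed on small-molecule microarray slides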
# [8] = FRG1 expression reporter modulators in myotubes – cell-based, C2C12 myotubes, firefly/Renilla luciferase, luminescence, FRG1 inhibition for FSHD, primary screen (AID 1084); conditions: FRG1 promoter luciferase, higher = more signal, called active from +8 up or from −8 down
# [9] = small molecules captured by biotinylated probe aFST – biochemical, small-molecule microarray, fluorescence 635/667, stem cell growth factor project, primary screen (AID 1086); conditions: higher = more signal;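 also: score merges 667 nm fluorescence with signal-to-noise of each printed compound spot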
# [10] = binders of probe aHhip on microarray, primary screen, stem cell growth factor project, biochemical, small-molecule microarray, fluorescence 635/667 (AID 1087); conditions: higher = more signal;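 also: score merges spot fluorescence at 667nm with spot signal to noise ratio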
# [11] = test system: PRMT1 (protein arginine N-methyltransferase 1); assay: small molecules binding arginine methyltransferase PRMT1 – biochemical, small-molecule microarray, 635 nm fluorescence, primary screen (AID 1088); conditions: higher = more signal;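 also: binding of Prmt1 protein to compounds spotted on small-molecule microarray slides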
# [12] = growth effects on S. cerevisiae YJM789 – YJM789 clinical isolate, OD600, 24 h, basal, primary screen (AID 1089); conditions: higher = more signal, called active from +8 up or from −8 down;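 also: growth of clinical yeast isolate S. cerevisiae YJM 789 seeded 1000 cells per well; test concentration not given here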
# [13] = S. pombe growth modifiers, basal conditions – strain 972, OD600, 24 h, no modulator, primary screen (AID 1090);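 also: basal condition with compound alone and no growth modifier present; test concentration not given here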; conditions: S. pombe 972 growth, higher = more signal, called active from +8 up or from −8 down
# [14] = budding yeast growth modifiers under rapamycin – strain BY4716, OD600, 96 h, primary screen (AID 1091); also: test concentration not given here; conditions: S. cerevisiae BY4716 + rapamycin, higher = more signal, called active from +8 up or from −8 down
# [15] = biological target: Torsin-1A-interacting protein 2 (Homo sapiens) (UniProt Q8NFQ8); assay: small molecules binding lysate-expressed LULL1 – cell lysate, human LULL1 lysate, 635/667 nm fluorescence, primary screen (AID 1092); conditions: small-molecule microarray, hLULL1 lysate binding, 635 nm fluorescence; higher = more signal;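 also: probe is lysate of COS7 cells overexpressing human LULL1; score merges per-feature 667 nm fluorescence with signal-to-noise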
# [16] = optical density change of DRC41 E. coli – strain DRC41, OD650, 24 h, E. coli filamentation project, primary screen (AID 1093);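 also: MC1000 strain lacking acrAB efflux and sulA so SOS filamentation is blocked; test concentration not given here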; conditions: E. coli DRC41 growth, higher = more signal, called active from +8 up or from −8 down
# [17] = probe aLefty2 binding to arrayed compounds – biochemical, biotinylated probe, 635/667 nm fluorescence, primary screen (AID 1094); conditions: small-molecule microarray, higher = more signal;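 also: score merges spot fluorescence near 667 nm with spot signal-to-noise ratio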
# [18] = test system: Noggin (protein binding on small-molecule microarray); assay: small molecules binding Noggin protein – biochemical, 635/667 nm fluorescence, primary screen (AID 1095); conditions: 635 nm fluorescence, higher = more signal;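 also: score merges 667 nm feature fluorescence with signal to noise over triplicate slides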
# [19] = biological target: Neurogenic locus notch homolog protein 3 (Homo sapiens) (UniProt Q9UM47); assay: small molecules binding NOTCH3 protein – biochemical, 635/667 nm fluorescence, primary screen (AID 1096); conditions: small-molecule microarray, 635 nm fluorescence, higher = more signal
# [20] = probe aEGFR binding to arrayed compounds – biochemical, biotinylated probe, 635/667 nm fluorescence, primary screen (AID 1097); conditions: small-molecule microarray, higher = more signal;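 also: probe is a biotinylated anti-EGFR antibody binding compounds printed on slides; score combines fluorescence near 667 nm and signal to noise of each spot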
# Sequence of Neurogenic locus notch homolog protein 2 (Homo sapiens) (Q04721 whole entry, looked up, canonical isoform): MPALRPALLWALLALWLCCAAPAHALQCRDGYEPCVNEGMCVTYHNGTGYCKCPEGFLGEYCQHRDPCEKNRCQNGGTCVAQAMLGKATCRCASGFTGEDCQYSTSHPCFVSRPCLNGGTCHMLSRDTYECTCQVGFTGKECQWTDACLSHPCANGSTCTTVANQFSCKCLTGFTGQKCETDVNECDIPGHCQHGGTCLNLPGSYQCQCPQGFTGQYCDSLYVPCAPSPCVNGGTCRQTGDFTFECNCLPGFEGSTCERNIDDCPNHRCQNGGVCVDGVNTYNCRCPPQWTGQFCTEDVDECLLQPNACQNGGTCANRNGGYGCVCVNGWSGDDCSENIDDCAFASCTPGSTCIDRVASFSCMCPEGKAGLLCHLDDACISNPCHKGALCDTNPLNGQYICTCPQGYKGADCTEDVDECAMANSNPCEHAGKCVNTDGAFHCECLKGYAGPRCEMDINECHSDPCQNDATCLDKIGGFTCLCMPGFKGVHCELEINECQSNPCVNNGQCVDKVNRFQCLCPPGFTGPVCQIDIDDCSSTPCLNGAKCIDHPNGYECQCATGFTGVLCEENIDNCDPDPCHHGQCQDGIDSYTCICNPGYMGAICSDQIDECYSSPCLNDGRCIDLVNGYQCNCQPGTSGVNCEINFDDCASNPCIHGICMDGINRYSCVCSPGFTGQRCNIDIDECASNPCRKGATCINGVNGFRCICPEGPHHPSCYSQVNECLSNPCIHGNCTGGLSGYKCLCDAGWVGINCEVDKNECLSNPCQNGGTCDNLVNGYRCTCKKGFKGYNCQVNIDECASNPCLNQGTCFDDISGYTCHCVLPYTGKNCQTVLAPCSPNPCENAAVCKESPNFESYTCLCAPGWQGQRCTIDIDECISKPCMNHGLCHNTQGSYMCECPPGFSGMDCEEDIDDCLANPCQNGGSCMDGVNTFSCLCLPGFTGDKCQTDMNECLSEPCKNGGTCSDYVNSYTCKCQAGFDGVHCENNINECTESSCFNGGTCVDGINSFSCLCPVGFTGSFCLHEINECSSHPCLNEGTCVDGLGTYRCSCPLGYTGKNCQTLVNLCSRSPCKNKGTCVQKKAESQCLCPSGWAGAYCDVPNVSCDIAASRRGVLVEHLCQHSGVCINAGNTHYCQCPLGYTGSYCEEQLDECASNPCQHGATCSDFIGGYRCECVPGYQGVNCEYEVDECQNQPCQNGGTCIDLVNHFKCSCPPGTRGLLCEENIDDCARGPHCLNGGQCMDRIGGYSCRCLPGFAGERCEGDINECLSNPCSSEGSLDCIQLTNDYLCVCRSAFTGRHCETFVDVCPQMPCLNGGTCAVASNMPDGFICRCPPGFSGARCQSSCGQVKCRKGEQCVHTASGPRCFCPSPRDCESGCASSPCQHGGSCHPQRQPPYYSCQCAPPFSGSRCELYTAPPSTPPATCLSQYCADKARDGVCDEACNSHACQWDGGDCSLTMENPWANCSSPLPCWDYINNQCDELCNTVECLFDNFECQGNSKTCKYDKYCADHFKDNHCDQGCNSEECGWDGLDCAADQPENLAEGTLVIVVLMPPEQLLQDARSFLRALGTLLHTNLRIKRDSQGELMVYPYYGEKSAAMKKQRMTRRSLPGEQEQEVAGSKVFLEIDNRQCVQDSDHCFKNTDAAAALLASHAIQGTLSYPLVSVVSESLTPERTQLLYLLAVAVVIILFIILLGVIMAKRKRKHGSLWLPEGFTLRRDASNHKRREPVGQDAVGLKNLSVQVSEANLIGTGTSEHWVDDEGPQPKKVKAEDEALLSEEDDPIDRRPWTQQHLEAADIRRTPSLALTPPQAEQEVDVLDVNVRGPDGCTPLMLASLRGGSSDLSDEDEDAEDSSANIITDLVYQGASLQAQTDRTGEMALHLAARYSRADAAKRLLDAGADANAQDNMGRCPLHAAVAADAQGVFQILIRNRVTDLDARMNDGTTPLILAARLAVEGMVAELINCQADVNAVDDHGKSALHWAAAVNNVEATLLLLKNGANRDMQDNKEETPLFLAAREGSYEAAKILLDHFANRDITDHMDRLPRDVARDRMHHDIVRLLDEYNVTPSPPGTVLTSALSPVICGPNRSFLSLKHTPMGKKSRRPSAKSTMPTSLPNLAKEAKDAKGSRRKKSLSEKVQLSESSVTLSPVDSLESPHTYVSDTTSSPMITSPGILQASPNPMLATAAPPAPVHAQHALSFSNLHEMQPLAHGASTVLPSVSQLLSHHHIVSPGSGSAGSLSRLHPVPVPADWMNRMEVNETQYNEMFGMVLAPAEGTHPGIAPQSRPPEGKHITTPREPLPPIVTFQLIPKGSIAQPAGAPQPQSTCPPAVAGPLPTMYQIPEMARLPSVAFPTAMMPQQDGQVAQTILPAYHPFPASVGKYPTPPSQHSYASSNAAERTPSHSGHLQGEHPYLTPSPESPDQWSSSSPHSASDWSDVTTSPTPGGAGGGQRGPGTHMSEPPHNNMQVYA
# Sequence of Neurogenic locus notch homolog protein 3 (Homo sapiens) (Q9UM47 whole entry, looked up): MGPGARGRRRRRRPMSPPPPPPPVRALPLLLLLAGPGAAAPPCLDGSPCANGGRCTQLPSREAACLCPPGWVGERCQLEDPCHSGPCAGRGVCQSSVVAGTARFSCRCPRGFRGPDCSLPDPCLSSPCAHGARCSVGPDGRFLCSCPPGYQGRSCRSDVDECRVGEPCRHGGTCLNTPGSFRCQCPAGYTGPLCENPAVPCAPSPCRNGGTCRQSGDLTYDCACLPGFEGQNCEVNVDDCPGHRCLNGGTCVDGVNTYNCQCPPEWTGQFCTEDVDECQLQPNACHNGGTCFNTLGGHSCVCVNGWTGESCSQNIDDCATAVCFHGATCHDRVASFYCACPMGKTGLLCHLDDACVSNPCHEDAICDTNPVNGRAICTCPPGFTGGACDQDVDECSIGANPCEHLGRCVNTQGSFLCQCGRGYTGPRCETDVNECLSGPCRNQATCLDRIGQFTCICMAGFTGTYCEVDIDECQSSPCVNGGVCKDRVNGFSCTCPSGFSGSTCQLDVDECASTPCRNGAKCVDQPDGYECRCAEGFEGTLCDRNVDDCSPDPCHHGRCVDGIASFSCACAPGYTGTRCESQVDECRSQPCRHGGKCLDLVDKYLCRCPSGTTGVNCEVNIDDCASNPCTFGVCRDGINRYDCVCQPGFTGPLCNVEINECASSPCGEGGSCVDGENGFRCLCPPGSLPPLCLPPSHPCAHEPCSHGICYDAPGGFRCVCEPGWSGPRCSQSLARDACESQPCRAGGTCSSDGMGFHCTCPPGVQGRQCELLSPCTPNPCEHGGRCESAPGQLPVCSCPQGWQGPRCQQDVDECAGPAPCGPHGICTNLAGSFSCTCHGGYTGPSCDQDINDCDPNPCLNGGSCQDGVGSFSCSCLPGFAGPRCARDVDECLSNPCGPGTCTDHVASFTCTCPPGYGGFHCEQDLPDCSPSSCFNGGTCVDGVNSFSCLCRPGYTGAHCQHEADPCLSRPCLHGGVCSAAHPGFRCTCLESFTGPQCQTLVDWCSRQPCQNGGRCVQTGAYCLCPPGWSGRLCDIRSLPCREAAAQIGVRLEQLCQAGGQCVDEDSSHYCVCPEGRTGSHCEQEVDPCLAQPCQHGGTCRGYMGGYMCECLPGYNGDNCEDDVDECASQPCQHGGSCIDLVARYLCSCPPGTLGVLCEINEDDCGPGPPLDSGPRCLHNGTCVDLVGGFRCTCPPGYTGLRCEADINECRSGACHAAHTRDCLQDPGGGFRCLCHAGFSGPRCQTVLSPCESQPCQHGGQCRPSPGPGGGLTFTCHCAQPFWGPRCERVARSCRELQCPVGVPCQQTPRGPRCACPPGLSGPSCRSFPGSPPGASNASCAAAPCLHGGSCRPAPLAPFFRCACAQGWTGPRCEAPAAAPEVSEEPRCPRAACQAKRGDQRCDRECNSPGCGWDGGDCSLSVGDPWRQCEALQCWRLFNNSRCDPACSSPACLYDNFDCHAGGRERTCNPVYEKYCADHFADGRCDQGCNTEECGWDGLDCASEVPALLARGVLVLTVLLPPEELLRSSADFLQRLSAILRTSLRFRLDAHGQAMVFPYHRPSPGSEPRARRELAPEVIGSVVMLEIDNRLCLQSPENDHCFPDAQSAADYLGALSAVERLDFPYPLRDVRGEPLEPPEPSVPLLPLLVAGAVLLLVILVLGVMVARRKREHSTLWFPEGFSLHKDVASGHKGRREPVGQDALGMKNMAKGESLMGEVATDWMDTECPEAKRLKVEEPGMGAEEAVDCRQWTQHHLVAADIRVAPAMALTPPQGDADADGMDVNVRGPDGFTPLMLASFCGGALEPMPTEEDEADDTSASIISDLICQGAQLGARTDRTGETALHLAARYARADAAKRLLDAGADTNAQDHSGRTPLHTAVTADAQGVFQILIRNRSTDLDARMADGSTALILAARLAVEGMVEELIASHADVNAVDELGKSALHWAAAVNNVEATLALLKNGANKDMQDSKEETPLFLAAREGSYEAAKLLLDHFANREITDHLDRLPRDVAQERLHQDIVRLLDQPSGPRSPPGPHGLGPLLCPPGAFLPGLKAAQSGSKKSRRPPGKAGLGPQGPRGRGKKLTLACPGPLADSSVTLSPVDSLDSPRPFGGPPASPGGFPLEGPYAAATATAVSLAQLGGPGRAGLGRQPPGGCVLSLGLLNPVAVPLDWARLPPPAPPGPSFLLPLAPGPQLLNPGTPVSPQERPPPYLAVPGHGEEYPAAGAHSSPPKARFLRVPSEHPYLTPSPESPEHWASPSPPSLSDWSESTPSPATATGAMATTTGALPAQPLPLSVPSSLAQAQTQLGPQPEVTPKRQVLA
SMILES,composite z-score [1],composite z-score [2],composite z-score [3],composite z-score [4],composite z-score [5],composite z-score [6],composite z-score [7],z-score [8],composite z-score [9],composite z-score [10],composite z-score [11],z-score [12],z-score [13],z-score [14],composite z-score [15],z-score [16],composite z-score [17],composite z-score [18],composite z-score [19],composite z-score [20]
C=CC[C@@]1(C(=O)NCCN2CCOCC2)N=C(c2ccc(OCCCO)cc2)O[C@@H]1c1ccccc1CN=[N+]=[N-],1,0.812,-0.0524,0.455,0.674,1.26,1.29,-0.484 (inactive),1.65,0.0989,1.56,-1.46 (inactive),-1.18 (inactive),-0.548 (inactive),3.02,0.0499 (inactive),0.149,-0.0392,0.19,-0.0735
COc1ccc([Si](C)(C)[C@H]2[C@H](CC(=O)N3Cc4ccccc4C[C@H]3CO)O[C@@]3(C(=O)N(Cc4cccc(I)c4)c4ccccc43)[C@@H]2C)cc1,-0.0638,2.29,-0.0158,0.142,0.379,0.438,0.853,-2.84 (inactive),-0.186,0.289,1.55,-0.413 (inactive),0.603 (inactive),2.75 (inactive),-0.48,1.2 (inactive),-0.119,2.05,0.863,-0.0758
O=C1OCC=C[C@H]2OC34C=CCN(Cc5ccccc5)C(=O)[C@H]3N(CCCO)C(=O)[C@@H]4[C@@H]12 (stereo not given in full),0.646,-0.815,0.0661,-0.17,-0.286,2.42,1.42,0.0735 (inactive),0.245,0.902,0.733,0.393 (inactive),-0.885 (inactive),-0.38 (inactive),3.71,2.76 (inactive),0.694,0.319,0.288,-0.0703
[N-]=[N+]=NCc1ccccc1[C@@H]1OC(c2ccc(OCCCO)cc2)=N[C@]1(Cc1ccccc1)C(=O)O,0.221,0.163,0.0909,1.04,0.526,1.57,1.25,2.29 (inactive),0.461,-0.0581,1.54,0.452 (inactive),-1.11 (inactive),-0.486 (inactive),3.2,0.652 (inactive),0.0769,-0.0061,0.315,0.271
O=C1OCCC=C[C@H]2OC34C=CCN(c5ccc6ccccc6c5)C(=O)[C@H]3N(CCCCCCO)C(=O)[C@@H]4C12 (stereo not given in full),0.366,0.79,-0.143,-0.367,-0.834,2.03,0.193,1.66 (inactive),-0.514,-0.546,0.864,0.494 (inactive),-1.55 (inactive),0.22 (inactive),0.911,0.67 (inactive),-0.087,-1.63,-0.228,-0.178
O=C1C2C=CC(C(O)c3ccc(B(O)O)cc3)N(Nc3ccc([N+](=O)[O-])cc3)C2C(=O)N1c1ccccc1 (stereo not given),-0.28,0.378,0.0121,0.84,1.46,1.56,1.05,0.663 (inactive),1.25,-0.236,1.26,-26.5 (active),-16.1 (active),0.847 (inactive),2.54,-0.465 (inactive),0.143,0.288,1.03,0.105
CC(C)C[C@@H]1NC(=O)[C@@H]2C[C@H](C(=O)NCCCCN(C)C)[C@H](c3ccc(O)cc3)N2C1=O,0.493,-0.202,-0.167,-1.02,-1.32,-0.343,0.443,1.92 (inactive),-0.819,-0.0296,0.577,-0.145 (inactive),1.36 (inactive),-0.367 (inactive),0.218,-0.0929 (inactive),0.0566,0.118,-0.531,-0.218
CO[C@H]1O[C@H](CO)[C@@H](OC(=O)Nc2ccc(C(F)(F)F)cc2)[C@H](OC(=O)Nc2ccccc2)[C@@H]1OC(=O)Nc1ccccc1,-0.181,-0.0087,0.113,0.392,1.29,0.781,0.879,5.33 (inactive),0.234,-0.188,1.54,0.0975 (inactive),0.252 (inactive),0.168 (inactive),3.11,-0.142 (inactive),-0.0657,1.24,0.968,-0.289
COc1ccc(C(=O)Nc2cccc(CN3C(=O)[C@@]4(O[C@@H](CC(=O)N5Cc6ccccc6C[C@H]5CO)[C@H]([Si](C)(C)c5ccc(OC)cc5)[C@H]4C)c4ccccc43)c2)cc1,0.0279,1.09,-0.0924,0.505,0.493,0.598,1.25,-2.95 (inactive),0.349,-0.0994,1.55,-1.26 (inactive),0.166 (inactive),1.22 (inactive),1.71,-0.209 (inactive),0.0327,1.25,0.893,0.0276
COC(=O)c1c(CC[C@@H](CO)NC(=O)Nc2ncn[nH]2)oc(C(=O)Cc2ccccc2)c1C(=O)OC,-0.468,-0.0764,-0.214,0.511,1.21,0.163,0.778,0.004 (inactive),0.524,0.0722,1.08,-0.342 (inactive),0.387 (inactive),0.285 (inactive),2.99,-0.871 (inactive),-0.016,0.565,1.17,-0.0697
